# Assay results taken from the supplement of paper PMC6555819.
# Assays:
# Test in all cases: PBM binding z-score (relative to random genomic background probes); higher = stronger binding; sequences stand for … in GC…GCGATTGACAGCGTAGAATGAAGG
# [1] = system: FXR:RXRa (NR concentration 270 nM, RXRa partner concentration 90 nM)
# Procedure, shortened: (§1)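 Each nuclear receptor dimer, without ligand, was incubated for 1 h on custom Agilent 4×180K protein-binding microarrays. Binding was detected with antibodies against each partner (one per run), and scanned fluorescence was regression-normalized. The binding z-scores are referenced to random human genomic background probes.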
# [2] = system: LXRa:RXRa (NR concentration 270 nM, RXRa partner concentration 90 nM)
# Procedure, shortened: as §1
# [3] = system: LXRa homodimer (NR concentration 270 nM)
# Procedure, shortened: as §1
# [4] = system: LXRb:RXRa (NR concentration 270 nM, RXRa partner concentration 90 nM)
# Procedure, shortened: as §1
# [5] = system: LXRb homodimer (NR concentration 270 nM)
# Procedure, shortened: as §1
# [6] = system: PPARa:RXRa (NR concentration 270 nM, RXRa partner concentration 90 nM)
# Procedure, shortened: as §1
# [7] = system: PPARg:RXRa (NR concentration 180 nM, RXRa partner concentration 90 nM)
# Procedure, shortened: as §1
# [8] = system: PPARg:RXRa 270nM:90nM, anti-RXR (NR concentration 270 nM, RXRa partner concentration 90 nM)
# Procedure, shortened: as §1
# [9] = system: PPARg:RXRa 30nM:10nM, anti-RXR (NR concentration 30 nM, RXRa partner concentration 10 nM)
# Procedure, shortened: as §1
# [10] = system: PPARg:RXRa 90nM:30nM, anti-RXR (NR concentration 90 nM, RXRa partner concentration 30 nM)
# Procedure, shortened: as §1
# [11] = system: PPARg:RXRa DBDmut IVT, anti-RXR (DBD mutation: RXRa K156A/R161A, NR concentration 270 nM, RXRa partner concentration 90 nM)
# Procedure, shortened: as §1
# [12] = system: PPARg:RXRa IVT, anti-PPARg (NR concentration 270 nM, RXRa partner concentration 90 nM)
# Procedure, shortened: as §1
# [13] = system: PPARg DBDmut:RXRa IVT, anti-PPARg (DBD mutation: PPARg1 K132A/R137A, NR concentration 270 nM, RXRa partner concentration 90 nM)
# Procedure, shortened: as §1
# [14] = system: PPARg DBDmut IVT, anti-PPARg (DBD mutation: PPARg1 K132A/R137A, NR concentration 270 nM)
# Procedure, shortened: as §1
# [15] = system: PPARg homodimer (NR concentration 180 nM)
# Procedure, shortened: as §1
# [16] = system: PXR:RXRa (NR concentration 270 nM, RXRa partner concentration 90 nM)
# Procedure, shortened: as §1
# [17] = system: PXR homodimer (NR concentration 270 nM)
# Procedure, shortened: as §1
# [18] = system: RARa:RXR (NR concentration 270 nM, RXRa partner concentration 90 nM)
# Procedure, shortened: as §1
# [19] = system: RARa homodimer (NR concentration 270 nM)
# Procedure, shortened: as §1
# [20] = system: RARb:RXRa (NR concentration 270 nM, RXRa partner concentration 90 nM)
# Procedure, shortened: as §1
sequence,measurement,setting,value
TCTTATAGGTAAAAGGTGAAAGTCGGTGTGGTAA,PBM binding z-score,[1],2.14
same,PBM binding z-score,[2],2.25
same,PBM binding z-score,[3],0.401
same,PBM binding z-score,[4],2.19
same,PBM binding z-score,[5],0.39
same,PBM binding z-score,[6],5.39
same,PBM binding z-score,[7],8.99
same,PBM binding z-score,[8],8.57
same,PBM binding z-score,[9],8.65
same,PBM binding z-score,[10],9.86
same,PBM binding z-score,[11],5.43
same,PBM binding z-score,[12],5.26
same,PBM binding z-score,[13],1.47
same,PBM binding z-score,[14],1.32
same,PBM binding z-score,[15],3.07
same,PBM binding z-score,[16],1.92
same,PBM binding z-score,[17],0.675
same,PBM binding z-score,[18],3.31
same,PBM binding z-score,[19],1.6
same,PBM binding z-score,[20],2.21
CGTCCAAGGTCAGAGAGGTCAGTTAATGCCGAGT,PBM binding z-score,[1],6.19
same,PBM binding z-score,[2],5.39
same,PBM binding z-score,[3],3.93
same,PBM binding z-score,[4],4.99
same,PBM binding z-score,[5],0.784
same,PBM binding z-score,[6],4.72
same,PBM binding z-score,[7],3.34
same,PBM binding z-score,[8],4.09
same,PBM binding z-score,[9],0.894
same,PBM binding z-score,[10],2.9
same,PBM binding z-score,[11],3.01
same,PBM binding z-score,[12],3.3
same,PBM binding z-score,[13],0.545
same,PBM binding z-score,[14],0.19
same,PBM binding z-score,[15],6.18
same,PBM binding z-score,[16],6.24
same,PBM binding z-score,[17],12.6
same,PBM binding z-score,[18],5.94
same,PBM binding z-score,[19],3.51
same,PBM binding z-score,[20],5.22
CCTAGCAGGCCAATCTGGGTCACTCAAGGCTTGA,PBM binding z-score,[1],1.5
same,PBM binding z-score,[2],1.42
same,PBM binding z-score,[3],-0.498
same,PBM binding z-score,[4],0.851
same,PBM binding z-score,[5],-1.04
same,PBM binding z-score,[6],3.1
same,PBM binding z-score,[7],1.69
same,PBM binding z-score,[8],2.6
same,PBM binding z-score,[9],-0.232
same,PBM binding z-score,[10],1.52
same,PBM binding z-score,[11],4.72
same,PBM binding z-score,[12],5.12
same,PBM binding z-score,[13],-1.06
same,PBM binding z-score,[14],-0.836
same,PBM binding z-score,[15],0.786
same,PBM binding z-score,[16],0.995
same,PBM binding z-score,[17],-0.679
same,PBM binding z-score,[18],1.17
same,PBM binding z-score,[19],-0.672
same,PBM binding z-score,[20],1.58
CAAACTAGGTCAAGAGGGCAAAGTCCGCTTCCCG,PBM binding z-score,[1],4.55
same,PBM binding z-score,[2],4
same,PBM binding z-score,[3],1.14
same,PBM binding z-score,[4],2.47
same,PBM binding z-score,[5],0.164
same,PBM binding z-score,[6],5.21
same,PBM binding z-score,[7],8.68
same,PBM binding z-score,[8],7.36
same,PBM binding z-score,[9],5.56
same,PBM binding z-score,[10],7.15
same,PBM binding z-score,[11],8.35
same,PBM binding z-score,[12],8.37
same,PBM binding z-score,[13],4.28
same,PBM binding z-score,[14],1.48
same,PBM binding z-score,[15],3.42
same,PBM binding z-score,[16],2.98
same,PBM binding z-score,[17],0.703
same,PBM binding z-score,[18],3.96
same,PBM binding z-score,[19],1.19
same,PBM binding z-score,[20],4.53
AGTCAAAGTTCATCTAGGCAACGTAAGATATGCT,PBM binding z-score,[1],6.17
same,PBM binding z-score,[2],6.15
same,PBM binding z-score,[3],4.67
same,PBM binding z-score,[4],3.78
same,PBM binding z-score,[5],1.77
same,PBM binding z-score,[6],4.92
same,PBM binding z-score,[7],6.47
same,PBM binding z-score,[8],6.11
same,PBM binding z-score,[9],3.4
same,PBM binding z-score,[10],5.44
same,PBM binding z-score,[11],0.192
same,PBM binding z-score,[12],3.08
same,PBM binding z-score,[13],1.23
same,PBM binding z-score,[14],0.857
same,PBM binding z-score,[15],2.59
same,PBM binding z-score,[16],5.11
same,PBM binding z-score,[17],4.94
same,PBM binding z-score,[18],3.62
same,PBM binding z-score,[19],0.925
same,PBM binding z-score,[20],5.1
GGAACGAGGGCAAAGTTGTTAGCATCTGTCGACG,PBM binding z-score,[1],0.763
same,PBM binding z-score,[2],0.635
same,PBM binding z-score,[3],-0.337
same,PBM binding z-score,[4],0.517
same,PBM binding z-score,[5],-0.419
same,PBM binding z-score,[6],2.61
same,PBM binding z-score,[7],3.61
same,PBM binding z-score,[8],4.82
same,PBM binding z-score,[9],2.96
same,PBM binding z-score,[10],4.84
same,PBM binding z-score,[11],3.85
same,PBM binding z-score,[12],3.57
same,PBM binding z-score,[13],0.128
same,PBM binding z-score,[14],-0.75
same,PBM binding z-score,[15],0.469
same,PBM binding z-score,[16],0.802
same,PBM binding z-score,[17],0.198
same,PBM binding z-score,[18],0.675
same,PBM binding z-score,[19],0.0341
same,PBM binding z-score,[20],2.31
CAAACTAGGTCAAGGTCACAGTCGGTTTGTGCCA,PBM binding z-score,[1],6.76
same,PBM binding z-score,[2],5.24
same,PBM binding z-score,[3],3.28
same,PBM binding z-score,[4],4.15
same,PBM binding z-score,[5],0.607
same,PBM binding z-score,[6],6.25
same,PBM binding z-score,[7],9.88
same,PBM binding z-score,[8],8.18
same,PBM binding z-score,[9],6.72
same,PBM binding z-score,[10],8.13
same,PBM binding z-score,[11],8.39
same,PBM binding z-score,[12],8.56
same,PBM binding z-score,[13],6.22
same,PBM binding z-score,[14],2.94
same,PBM binding z-score,[15],5.11
same,PBM binding z-score,[16],5.3
same,PBM binding z-score,[17],1.75
same,PBM binding z-score,[18],5.94
same,PBM binding z-score,[19],1.99
same,PBM binding z-score,[20],5.17
